Reference: the supplement of paper PMC8728848
About 410 targets per protein were measured; listed, in parts, are those with the strongest signals and a random draw of the rest.

Legend:
Test in all cases: glycan array binding signal (z-score within array); higher = stronger binding
Details in all cases: glycan notation: IUPAC condensed, linker removed
[1] = molecular target: Fuc(a1-2)Gal(b1-3)GlcNAc(b1-2)Man(a1-3)[Fuc(a1-2)Gal(b1-3)GlcNAc(b1-2)Man(a1-6)]Man(b1-4)GlcNAc(b1-4)[Fuc(a1-6)]GlcNAc
Outline: (§1)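 The binding signal is a Z-score computed within each array. Data were drawn from 3228 arrays in the Consortium for Functional Glycomics database, restricted to those with a known protein sequence. Scores were averaged over arrays of the same protein sequence at different concentrations or buffers, and over linkers, and negative values can be taken as non-binding.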

[2] = molecular target: Fuc(a1-2)Gal(b1-3)GlcNAc(b1-3)[Fuc(a1-2)Gal(b1-3)GlcNAc(b1-6)]GalNAc
Outline: as §1

[3] = molecular target: Fuc(a1-2)Gal(b1-3)[Fuc(a1-4)]GlcNAc(b1-3)[Gal(b1-4)GlcNAc(b1-6)]Gal(b1-4)Glc
Outline: as §1

[4] = molecular target: Fuc(a1-2)Gal(b1-4)GlcNAc(b1-3)Gal(b1-4)GlcNAc(b1-2)Man(a1-3)[Fuc(a1-2)Gal(b1-4)GlcNAc(b1-3)Gal(b1-4)GlcNAc(b1-2)Man(a1-6)]Man(b1-4)GlcNAc(b1-4)GlcNAc
Outline: as §1

[5] = molecular target: Fuc(a1-2)[Gal(a1-3)]Gal(b1-4)GlcNAc
Outline: as §1

[6] = molecular target: Fuc(a1-2)[Gal(a1-3)]Gal(b1-4)GlcNAc(b1-3)[Fuc(a1-2)[Gal(a1-3)]Gal(b1-4)GlcNAc(b1-6)]GalNAc
Outline: as §1

[7] = molecular target: Fuc(a1-2)[GalNAc(a1-3)]Gal(b1-3)GlcNAc(b1-6)GalNAc
Outline: as §1

[8] = molecular target: Fuc(a1-3)[Gal(b1-4)]GlcNAc(b1-3)GalNAc
Outline: as §1

[9] = molecular target: Fuc(a1-4)GlcNAc
Outline: as §1

[10] = molecular target: Fuc(b1-3)GlcNAc
Outline: as §1

[11] = molecular target: Gal(a1-3)Gal(b1-4)[Fuc(a1-3)]GlcNAc(b1-2)Man(a1-3)[Gal(a1-3)Gal(b1-4)[Fuc(a1-3)]GlcNAc(b1-2)Man(a1-6)]Man(b1-4)GlcNAc(b1-4)GlcNAc
Outline: as §1

[12] = molecular target: Gal(a1-4)GlcNAc
Outline: as §1

[13] = molecular target: Gal(b1-3)GlcNAc(a1-6)Gal(b1-4)GlcNAc
Outline: as §1

[14] = molecular target: Gal(b1-4)GlcNAc(b1-3)Gal(b1-3)GalNAc
Outline: as §1

[15] = molecular target: Gal(b1-4)GlcNAc(b1-3)Gal(b1-3)GlcNAc
Outline: as §1

[16] = molecular target: Gal(b1-4)GlcNAc(b1-3)Gal(b1-4)GlcNAc(b1-2)[Gal(b1-4)GlcNAc(b1-3)Gal(b1-4)GlcNAc(b1-6)]Man(a1-6)[Gal(b1-4)GlcNAc(b1-3)Gal(b1-4)GlcNAc(b1-2)Man(a1-3)]Man(b1-4)GlcNAc(b1-4)GlcNAc
Outline: as §1

[17] = molecular target: Gal(b1-4)GlcNAc(b1-3)Gal(b1-4)GlcNAc(b1-3)Gal(b1-4)GlcNAc(b1-3)Gal(b1-4)GlcNAc(b1-2)[Gal(b1-4)GlcNAc(b1-3)Gal(b1-4)GlcNAc(b1-3)Gal(b1-4)GlcNAc(b1-3)Gal(b1-4)GlcNAc(b1-6)]Man(a1-6)[Gal(b1-4)GlcNAc(b1-3)Gal(b1-4)GlcNAc(b1-3)Gal(b1-4)GlcNAc(b1-3)Gal(b1-4)GlcNAc(b1-2)Man(a1-3)]Man(b1-4)GlcNAc(b1-4)[Fuc(a1-6)]GlcNAc
Outline: as §1

[18] = molecular target: Gal(b1-4)GlcNAc(b1-3)Gal(b1-4)GlcNAc(b1-3)Gal(b1-4)GlcNAc(b1-3)Gal(b1-4)GlcNAc(b1-3)Gal(b1-4)GlcNAc(b1-2)Man(a1-3)[Gal(b1-4)GlcNAc(b1-3)Gal(b1-4)GlcNAc(b1-3)Gal(b1-4)GlcNAc(b1-3)Gal(b1-4)GlcNAc(b1-3)Gal(b1-4)GlcNAc(b1-2)Man(a1-6)]Man(b1-4)GlcNAc(b1-4)[Fuc(a1-6)]GlcNAc
Outline: as §1

[19] = molecular target: Gal3S(b1-3)[Fuc(a1-4)]GlcNAc
Outline: as §1

[20] = molecular target: Gal3S(b1-4)Glc
Outline: as §1

[21] = molecular target: Gal3S(b1-4)[Fuc(a1-3)]GlcNAc6S
Outline: as §1

[22] = molecular target: GalNAc(a1-3)GalNAc(b1-3)Gal(a1-4)Gal(b1-4)GlcNAc
Outline: as §1

[23] = molecular target: Glc(b1-6)Glc
Outline: as §1

[24] = molecular target: GlcNAc(a1-4)Gal(b1-4)GlcNAc(b1-3)Gal(b1-4)[Fuc(a1-3)]GlcNAc(b1-3)Gal(b1-4)[Fuc(a1-3)]GlcNAc
Outline: as §1

[25] = molecular target: GlcNAc(b1-2)Man(a1-3)[GlcNAc(b1-2)Man(a1-6)]Man(b1-4)GlcNAc(b1-4)GlcNAc
Outline: as §1

[26] = molecular target: Kdn(a2-3)Gal(b1-3)GlcNAc
Outline: as §1

[27] = molecular target: Man(a1-2)Man(a1-3)[Man(a1-2)Man(a1-6)]Man
Outline: as §1

[28] = molecular target: Man(a1-2)Man(a1-3)[Man(a1-6)]Man(a1-6)[Man(a1-2)Man(a1-3)]Man(b1-4)GlcNAc(b1-4)GlcNAc
Outline: as §1

[29] = molecular target: Man(a1-2)Man(a1-6)[Man(a1-3)]Man(a1-6)[Man(a1-2)Man(a1-2)Man(a1-3)]Man
Outline: as §1

[30] = molecular target: Neu5Ac(a2-3)Gal(b1-3)[GlcNAc(b1-6)]GalNAc
Outline: as §1

[31] = molecular target: Neu5Ac(a2-3)Gal(b1-3)[Neu5Ac(a2-6)]GalNAc
Outline: as §1

[32] = molecular target: Neu5Ac(a2-3)Gal(b1-4)Glc
Outline: as §1

[33] = molecular target: Neu5Ac(a2-3)Gal(b1-4)GlcNAc(b1-2)Man
Outline: as §1

[34] = molecular target: Neu5Ac(a2-3)Gal(b1-4)GlcNAc(b1-3)Gal(b1-4)GlcNAc(b1-3)[Neu5Ac(a2-3)Gal(b1-4)GlcNAc(b1-3)Gal(b1-4)GlcNAc(b1-6)]GalNAc
Outline: as §1

[35] = molecular target: Neu5Ac(a2-3)Gal(b1-4)GlcNAc(b1-3)GalNAc
Outline: as §1

[36] = molecular target: Neu5Ac(a2-3)Gal(b1-4)[Fuc(a1-3)]GlcNAc(b1-6)[Gal(b1-3)]GalNAc
Outline: as §1

[37] = molecular target: Neu5Ac(a2-6)Gal(b1-4)GlcNAc
Outline: as §1

[38] = molecular target: Neu5Ac(a2-6)Gal(b1-4)GlcNAc(b1-3)GalNAc
Outline: as §1

[39] = molecular target: Neu5Ac(a2-6)GalNAc(b1-4)GlcNAc
Outline: as §1

[40] = molecular target: Neu5Ac(a2-6)GlcNAc(b1-4)GlcNAc(b1-4)GlcNAc
Outline: as §1

B1: BC2LB (Burholderia cenocepacia), B4EH85_BURCJ (protein)
chain: MGSSHHHHHHSSGENLYFQGHMSQPFTHDDLYALLQLAGNDATAVQANGDQAVLDRMRQFMTAQLVEKLPQYDVFVDIATIPYSFDVGSWQNKVKTDAAGEVVACTVTWAGAPGVLPGAAAKFGVGAVVNYFSKATPH
glycan array binding signal (z-score) [1]: -0.135
glycan array binding signal (z-score) [2]: -0.166
glycan array binding signal (z-score) [3]: -0.251
glycan array binding signal (z-score) [4]: 0.245
glycan array binding signal (z-score) [5]: -0.238
glycan array binding signal (z-score) [6]: 6.98
glycan array binding signal (z-score) [7]: 7.53
glycan array binding signal (z-score) [8]: 0.001
glycan array binding signal (z-score) [9]: 2.88
glycan array binding signal (z-score) [10]: 1.63
glycan array binding signal (z-score) [11]: 0.053
glycan array binding signal (z-score) [12]: -0.101
glycan array binding signal (z-score) [13]: -0.227
glycan array binding signal (z-score) [14]: -0.131
glycan array binding signal (z-score) [15]: -0.143
glycan array binding signal (z-score) [16]: 11.3
glycan array binding signal (z-score) [17]: -0.198
glycan array binding signal (z-score) [18]: 0.012
glycan array binding signal (z-score) [19]: 0.995
glycan array binding signal (z-score) [20]: 1.52
glycan array binding signal (z-score) [21]: 0.149
glycan array binding signal (z-score) [22]: -0.055
glycan array binding signal (z-score) [23]: 0.216
glycan array binding signal (z-score) [24]: 1.79
glycan array binding signal (z-score) [25]: -0.234
glycan array binding signal (z-score) [26]: -0.201
glycan array binding signal (z-score) [27]: -0.345
glycan array binding signal (z-score) [28]: -0.397
glycan array binding signal (z-score) [29]: -0.2
glycan array binding signal (z-score) [30]: -0.242
glycan array binding signal (z-score) [31]: 2.87
glycan array binding signal (z-score) [32]: 5.24
glycan array binding signal (z-score) [33]: 2.39
glycan array binding signal (z-score) [34]: -0.203
glycan array binding signal (z-score) [35]: -0.104
glycan array binding signal (z-score) [36]: -0.247
glycan array binding signal (z-score) [37]: -0.206
glycan array binding signal (z-score) [38]: 10.1
glycan array binding signal (z-score) [39]: -0.418
glycan array binding signal (z-score) [40]: -0.338
